The source of these data is PubChem BioAssay (NCI).

About 83,000 compounds went through this panel and 20% of them were active in at least one assay; those are over-represented in the sample as a whole.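 Plates (96-well) were seeded with cells, treated with compound at one concentration, and incubated for 48 hours before percent growth was determined.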 A number with no mark means an inactive call. The source made the active and inactive calls. The calls were made as follows: active = growth percent below 10; inactive = the rest.

What all share (assay): NCI-60 one-dose screen, 48 h (100 = growth as untreated, 0 = no growth, -100 = all killed)
Settings in all cases: 10 µM unless noted

Experiment [1] deals with DU-145 prostate.
Experiment [2] relates to K-562 leukemia.
Experiment [3] concerns MALME-3M melanoma.
Experiment [4] has as its system MDA-MB-231 breast.
Experiment [5] has as its system RXF 393 renal.
In experiment [6] the test system is SF-268 CNS.
For experiment [7], the system named is SF-295 CNS.
The test system of experiment [8] is SF-539 CNS.
For experiment [9], the system named is UACC-257 melanoma.
Experiment [10] concerns M14 melanoma.

In the case of `COC(=O)[C@H](Cc1c[nH]c2ccccc12)NC(=O)[C@@H](OC)[C@@H]1Cc2cc3cc(OC4CC(OC5CC(O)C(O)C(C)O5)C(O)C(C)O4)c(C)c(O)c3c(O)c2C(=O)[C@H]1OC1CC(OC2CC(OC3CC(C)(O)C(O)C(C)O3)C(O)C(C)O2)C(O)C(C)O1` (stereo not given in full), the growth was 12.5% in [1]; 4.37% (active) in experiment [2]; -47% (active) in [3]; -14% (active) in [4]; -85.9% (active) in [5]; -10.1% (active) in experiment [6]. Moreover, the growth in experiment [7] was -6.35% (active); in experiment [8] it was -35.3% (active); in [9], -5% (active); in experiment [10] it was -60.2% (active).

`[Cl][Hg][c]1cc(Br)cc(Br)c1`: the growth in experiment [1] was 79.3%; in [2], 6.31% (active); in experiment [3] it was 69.8%; in [4], 19.8%; in experiment [5] it was -18.3% (active); in experiment [6], 25.6%. For the same molecule, the growth in experiment [7] was 80.2%; in [8], 38.9%; in [9], 58.5%; in [10], 46.1%.

As to `O=C1NC(=O)C(=Cc2ccc(OCCCCC3CCCCC3)c(Cl)c2)C(=O)N1`, the growth in [1] is 106%; in experiment [2], 88.3%; in [3], 110%; in experiment [4] it was 100%; in [5], 103%; in [6], 99.7%. The growth in experiment [7] was 94%; in experiment [8], 92.8%; in experiment [9], 107%; in experiment [10] it was 86.6%.

With `O=C(CCCCCNC1=CC(=O)c2ccccc2C1=O)NCCC[Te]c1ccccc1`, the growth in experiment [1] was -11.6% (active); in experiment [2] it was 32.7%; in experiment [3], -52.3% (active); in experiment [4] it was -39.8% (active); in experiment [5] it was 13.8%; in [6] it was -26.7% (active). Moreover, the growth in [7] was -32.5% (active); in experiment [8], -49.7% (active); in experiment [9], 2.91% (active); in experiment [10], -37.6% (active).

As for `CC[C@H](C)[C@H](NC(=O)C12C3C4C1C1C2C3C41NC)C(=O)N(C)[C@H](C[C@@H](OC(C)=O)c1nc(C(=O)N[C@@H](Cc2ccccc2)C[C@H](C)C(=O)OC)cs1)C(C)C` (stereo not given in full), the growth in [1] is 7.38% (active); in [2] it was 9.19% (active); in [3], 50.1%; in [4], 29.1%; in experiment [5] it was 39.4%; in [6], 30%. The growth is 19.4% in experiment [7], -5.82% (active) in experiment [8], 42.1% in experiment [9] and -14.4% (active) in experiment [10].

As to `c1cnc2[nH]cc(-c3csc(-c4cn(CCCCN5CCCCC5)c5ccccc45)n3)c2c1`, the growth in experiment [1] is 107%; in experiment [2], 10.9%; in [3], 92.8%; in [4], 83.3%; in experiment [5] it was 87.3%; in [6], 86.1%. Also, the growth in experiment [7] was 94.8%; in experiment [8], 86.5%; in [9], 112%; in experiment [10], 50.2%.

For `COC(=O)[C@H](Cc1ccccc1)NC(=O)c1csc([C@@H](C[C@H](C(C)C)N(C)C(=O)[C@@H](NC(=O)[C@H]2CCCN2C)C2CC2)OC(C)=O)n1`, the growth in experiment [1] was 7.69% (active); in experiment [2], 1.55% (active); in experiment [3], 62.9%; in experiment [4] it was 6.1% (active); in experiment [5], 23.3%; in [6], 24.4%. Moreover, the growth is -4.82% (active) in experiment [7], -24.9% (active) in experiment [8], 61.9% in experiment [9] and 1.22% (active) in experiment [10].

Consider `COC(=O)[C@@H](C)C[C@H](Cc1ccccc1)NC(=O)c1csc([C@@H](C[C@H](C(C)C)N(C)C(=O)[C@@H](NC(=O)[C@H]2CCCCN2C)C2CCCCC2)OC(C)=O)n1`, for which the growth was 6.23% (active) in [1]; -0.636% (active) in experiment [2]; 56.9% in experiment [3]; -3.53% (active) in experiment [4]; 65.5% in experiment [5]; 8.92% (active) in [6]. The growth in [7] is -3.03% (active); in [8], -22.3% (active); in experiment [9], 48%; in experiment [10], -35.1% (active).

With `COc1ccc(C(=O)c2cc(OC)c(OC)c(OC)c2)cc1OC(C)=O`, the growth in experiment [1] is 4.78% (active); in [2], 10.4%; in experiment [3] it was 78%; in experiment [4], 33.8%; in [5], 49.3%; in experiment [6] it was 41.9%. In addition, the growth was 15.4% in experiment [7], 6.23% (active) in [8], 55.7% in [9] and 4.11% (active) in experiment [10].

Take `O=[N+]([O-])CC(c1ccccc1Cl)c1c(-c2ccccc2)[nH]c2ccccc12` (stereo not given): the growth in [1] was 43.7%; in experiment [2], 12.4%; in [3], 42.1%; in experiment [4], 46.2%; in experiment [5], 27.8%; in experiment [6] it was 50.1%. In addition, the growth is 24.3% in experiment [7], 27.2% in [8], 48.9% in experiment [9] and 21.3% in experiment [10].

On to `COC(=O)[C@H](Cc1ccccc1)NNC(=O)c1csc([C@@H](C[C@H](C(C)C)N(C)C(=O)[C@@H](NC(=O)[C@H]2CCCCN2C)C2CC2)OC(C)=O)n1`, for which the growth in experiment [1] is 6.55% (active); in experiment [2] it was 1.75% (active); in experiment [3], 71%; in experiment [4] it was 3.27% (active); in experiment [5], 76.4%; in [6], 22.5%. Moreover, the growth in experiment [7] was -5.26% (active); in experiment [8], -15.4% (active); in experiment [9], 58%; in experiment [10], 2.43% (active).

Take `CNC(=O)Oc1ccc(C(C)(C)C)cc1OC(=O)NC`: the growth in [1] was 105%; in experiment [2] it was 97.6%; in experiment [3], 104%; in experiment [4], 105%; in [5], 108%; in experiment [6], 105%. For the same molecule, the growth was 98.6% in [7], 103% in [8], 92% in experiment [9] and 93.3% in experiment [10].
